Experimental data reported in the supplement of paper PMC11732987, “Enantioselective OTUD7B fragment discovery through chemoproteomics screening and high-throughput optimisation” (Communications Chemistry, 2025).

Tests used:
Test in all cases: log2 ratio of Biotin-Ahx-Ub-VS probe labelling (fragment/DMSO); higher = less target engagement (more negative = stronger competition), active = hit call of the paper (q ≤ 0.05, log2 ratio ≤ -1)
Conditions in all cases: compound concentration: 200 uM; treatment time: 3 h
USP42 = molecular target: T1, USP42 (UniProt Q9H9J4)
T1 sequence (whole entry): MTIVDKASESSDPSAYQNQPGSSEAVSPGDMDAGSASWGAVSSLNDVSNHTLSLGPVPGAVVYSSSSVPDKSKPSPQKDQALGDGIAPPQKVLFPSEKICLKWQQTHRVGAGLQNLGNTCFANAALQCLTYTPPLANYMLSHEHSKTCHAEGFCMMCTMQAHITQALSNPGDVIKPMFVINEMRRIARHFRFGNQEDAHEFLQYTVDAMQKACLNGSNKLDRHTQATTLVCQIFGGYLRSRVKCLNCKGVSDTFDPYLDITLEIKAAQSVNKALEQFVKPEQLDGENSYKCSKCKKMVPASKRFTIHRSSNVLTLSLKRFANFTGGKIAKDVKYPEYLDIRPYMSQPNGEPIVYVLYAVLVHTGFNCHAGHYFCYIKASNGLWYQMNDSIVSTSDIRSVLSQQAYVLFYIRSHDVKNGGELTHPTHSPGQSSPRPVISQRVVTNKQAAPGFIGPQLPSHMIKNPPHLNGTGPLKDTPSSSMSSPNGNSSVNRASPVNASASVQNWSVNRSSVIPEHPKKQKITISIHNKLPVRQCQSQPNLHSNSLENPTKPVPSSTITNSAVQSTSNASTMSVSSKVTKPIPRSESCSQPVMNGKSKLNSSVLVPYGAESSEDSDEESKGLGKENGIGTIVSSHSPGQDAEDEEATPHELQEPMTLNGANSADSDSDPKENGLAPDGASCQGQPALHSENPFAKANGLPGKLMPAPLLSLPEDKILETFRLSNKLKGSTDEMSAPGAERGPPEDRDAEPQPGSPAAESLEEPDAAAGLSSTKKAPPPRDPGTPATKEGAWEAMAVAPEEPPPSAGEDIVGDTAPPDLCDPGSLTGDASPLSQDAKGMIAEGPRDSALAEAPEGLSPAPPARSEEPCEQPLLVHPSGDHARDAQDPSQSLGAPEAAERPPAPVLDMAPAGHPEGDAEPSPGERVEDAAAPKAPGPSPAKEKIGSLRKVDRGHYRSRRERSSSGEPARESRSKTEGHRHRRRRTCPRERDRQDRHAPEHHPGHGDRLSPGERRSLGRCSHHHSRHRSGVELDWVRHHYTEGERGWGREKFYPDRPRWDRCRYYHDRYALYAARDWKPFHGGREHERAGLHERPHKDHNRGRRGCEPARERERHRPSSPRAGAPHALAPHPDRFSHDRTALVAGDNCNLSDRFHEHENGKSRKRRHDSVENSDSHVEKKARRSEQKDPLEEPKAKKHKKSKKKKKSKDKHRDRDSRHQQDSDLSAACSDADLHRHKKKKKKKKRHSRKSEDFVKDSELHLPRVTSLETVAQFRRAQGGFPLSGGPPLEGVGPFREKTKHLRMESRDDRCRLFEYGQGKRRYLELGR
Procedure, shortened: (§1)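 Labelled DUBs from HEK293T lysate were NeutrAvidin-enriched, digested with LysC and trypsin, and run by diaPASEF LC-MS/MS. Before that, each 495 µg sample in Tris/CHAPS/IGEPAL buffer with protease inhibitors was treated in triplicate with fragment at 200 µM or vehicle for 3 h, then with Biotin-Ahx-Ub-VS at 0.5 µM final for 1 h. Values are average log2 ratios of fragment over vehicle by unpaired t-test, based on global-median-normalised Spectronaut label-free quantities from proteins with ≥2 unique peptides.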

USP46 = USP46 (UniProt P62068)
Sequence of USP46 (P62068 whole entry): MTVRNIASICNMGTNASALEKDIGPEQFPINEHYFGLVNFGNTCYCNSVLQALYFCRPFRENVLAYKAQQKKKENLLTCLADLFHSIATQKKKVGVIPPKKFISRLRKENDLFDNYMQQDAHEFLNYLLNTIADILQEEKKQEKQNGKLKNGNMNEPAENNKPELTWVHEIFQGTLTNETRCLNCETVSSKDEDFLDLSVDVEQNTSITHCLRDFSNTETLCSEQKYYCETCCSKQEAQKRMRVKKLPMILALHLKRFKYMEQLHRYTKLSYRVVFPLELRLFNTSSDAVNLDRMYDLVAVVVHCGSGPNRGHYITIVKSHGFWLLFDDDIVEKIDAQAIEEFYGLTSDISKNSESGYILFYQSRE
Procedure, shortened: as §1

USP47 = molecular target: T2, USP47 (UniProt Q96K76)
T2 sequence (whole entry): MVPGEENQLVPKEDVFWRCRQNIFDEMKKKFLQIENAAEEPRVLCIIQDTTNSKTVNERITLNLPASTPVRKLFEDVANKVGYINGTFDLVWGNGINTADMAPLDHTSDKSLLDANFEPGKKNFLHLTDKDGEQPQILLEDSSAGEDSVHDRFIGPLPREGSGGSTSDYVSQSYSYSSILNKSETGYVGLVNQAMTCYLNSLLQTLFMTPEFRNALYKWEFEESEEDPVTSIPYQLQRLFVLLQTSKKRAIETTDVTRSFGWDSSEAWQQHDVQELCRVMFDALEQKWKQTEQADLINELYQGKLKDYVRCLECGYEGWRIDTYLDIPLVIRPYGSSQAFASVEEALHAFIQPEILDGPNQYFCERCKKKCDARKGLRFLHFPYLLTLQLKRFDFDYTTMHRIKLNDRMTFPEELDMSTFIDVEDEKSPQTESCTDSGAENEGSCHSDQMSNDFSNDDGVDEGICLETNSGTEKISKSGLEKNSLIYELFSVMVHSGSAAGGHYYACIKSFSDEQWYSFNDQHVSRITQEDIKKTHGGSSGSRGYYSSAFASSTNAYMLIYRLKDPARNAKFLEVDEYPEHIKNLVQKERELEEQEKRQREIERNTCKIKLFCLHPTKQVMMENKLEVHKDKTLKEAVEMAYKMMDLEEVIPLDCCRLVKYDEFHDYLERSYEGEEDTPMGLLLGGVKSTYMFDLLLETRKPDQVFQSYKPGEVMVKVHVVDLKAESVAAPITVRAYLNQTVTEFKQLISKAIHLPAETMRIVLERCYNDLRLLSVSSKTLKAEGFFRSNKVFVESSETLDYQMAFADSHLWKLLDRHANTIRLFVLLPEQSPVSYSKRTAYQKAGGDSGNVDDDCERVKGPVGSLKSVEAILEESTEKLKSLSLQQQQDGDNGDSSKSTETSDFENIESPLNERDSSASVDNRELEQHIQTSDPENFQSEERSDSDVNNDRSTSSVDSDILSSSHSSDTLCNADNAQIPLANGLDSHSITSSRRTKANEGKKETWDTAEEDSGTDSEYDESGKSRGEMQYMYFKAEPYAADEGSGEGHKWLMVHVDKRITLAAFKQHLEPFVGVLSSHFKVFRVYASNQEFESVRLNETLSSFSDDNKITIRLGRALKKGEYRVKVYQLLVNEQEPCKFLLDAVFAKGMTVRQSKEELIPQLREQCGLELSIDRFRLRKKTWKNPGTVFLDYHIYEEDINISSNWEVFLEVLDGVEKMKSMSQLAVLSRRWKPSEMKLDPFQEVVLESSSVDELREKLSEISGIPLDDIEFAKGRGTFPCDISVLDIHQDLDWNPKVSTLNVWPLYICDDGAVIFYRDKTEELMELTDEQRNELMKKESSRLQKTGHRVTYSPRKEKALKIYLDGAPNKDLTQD
Procedure, shortened: as §1

USP48 = molecular target: T3, USP48 (UniProt Q86UV5)
T3 sequence (whole entry): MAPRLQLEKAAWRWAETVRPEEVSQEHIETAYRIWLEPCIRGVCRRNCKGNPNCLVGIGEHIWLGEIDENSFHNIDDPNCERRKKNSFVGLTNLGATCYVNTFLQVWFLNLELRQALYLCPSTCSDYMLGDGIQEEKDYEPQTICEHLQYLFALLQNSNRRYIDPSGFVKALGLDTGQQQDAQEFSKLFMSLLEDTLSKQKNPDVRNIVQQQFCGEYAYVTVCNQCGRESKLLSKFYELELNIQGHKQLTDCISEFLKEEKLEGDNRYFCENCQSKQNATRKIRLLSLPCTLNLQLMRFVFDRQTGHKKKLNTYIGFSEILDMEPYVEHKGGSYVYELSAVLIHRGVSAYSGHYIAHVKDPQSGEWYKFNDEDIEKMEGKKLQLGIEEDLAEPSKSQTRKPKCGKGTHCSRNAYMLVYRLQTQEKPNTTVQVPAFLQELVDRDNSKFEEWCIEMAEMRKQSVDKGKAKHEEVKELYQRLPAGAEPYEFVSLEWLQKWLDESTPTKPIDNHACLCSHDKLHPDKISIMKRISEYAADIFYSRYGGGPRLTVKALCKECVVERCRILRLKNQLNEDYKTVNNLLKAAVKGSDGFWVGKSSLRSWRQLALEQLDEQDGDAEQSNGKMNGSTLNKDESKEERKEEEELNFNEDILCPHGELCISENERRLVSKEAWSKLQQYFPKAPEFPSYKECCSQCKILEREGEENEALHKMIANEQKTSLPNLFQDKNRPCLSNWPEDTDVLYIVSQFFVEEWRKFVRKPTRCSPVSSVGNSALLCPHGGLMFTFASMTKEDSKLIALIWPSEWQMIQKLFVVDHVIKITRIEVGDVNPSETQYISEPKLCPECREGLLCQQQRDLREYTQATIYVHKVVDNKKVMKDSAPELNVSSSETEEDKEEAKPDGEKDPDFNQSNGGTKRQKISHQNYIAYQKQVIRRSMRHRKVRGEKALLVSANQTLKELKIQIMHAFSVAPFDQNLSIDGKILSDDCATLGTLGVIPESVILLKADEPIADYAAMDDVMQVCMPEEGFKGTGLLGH
Procedure, shortened: as §1

USP5 = molecular target: T4, USP5 (UniProt P45974)
T4 sequence (whole entry): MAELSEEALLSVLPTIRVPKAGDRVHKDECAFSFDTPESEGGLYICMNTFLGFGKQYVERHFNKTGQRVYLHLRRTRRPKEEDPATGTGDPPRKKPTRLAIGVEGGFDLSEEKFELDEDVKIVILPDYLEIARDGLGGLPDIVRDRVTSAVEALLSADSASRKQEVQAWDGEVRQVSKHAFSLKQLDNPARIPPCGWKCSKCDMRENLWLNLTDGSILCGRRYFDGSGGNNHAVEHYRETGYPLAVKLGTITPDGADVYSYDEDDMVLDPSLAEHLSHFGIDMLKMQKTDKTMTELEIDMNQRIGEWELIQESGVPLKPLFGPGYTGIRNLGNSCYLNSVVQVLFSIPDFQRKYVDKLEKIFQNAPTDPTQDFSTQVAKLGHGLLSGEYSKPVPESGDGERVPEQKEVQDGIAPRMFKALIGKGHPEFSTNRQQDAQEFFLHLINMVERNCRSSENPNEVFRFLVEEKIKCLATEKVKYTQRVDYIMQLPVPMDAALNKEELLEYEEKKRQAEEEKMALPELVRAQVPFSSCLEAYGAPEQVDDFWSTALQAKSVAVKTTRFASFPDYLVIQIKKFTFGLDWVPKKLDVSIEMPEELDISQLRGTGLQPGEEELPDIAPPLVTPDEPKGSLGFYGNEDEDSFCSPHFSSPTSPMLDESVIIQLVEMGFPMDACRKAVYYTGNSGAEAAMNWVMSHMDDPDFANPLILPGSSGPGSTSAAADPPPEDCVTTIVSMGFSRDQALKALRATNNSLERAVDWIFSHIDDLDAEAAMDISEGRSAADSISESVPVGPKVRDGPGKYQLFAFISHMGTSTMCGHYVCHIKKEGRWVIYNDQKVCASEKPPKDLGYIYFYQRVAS
Procedure, shortened: as §1

USP54 = USP54 (UniProt Q70EL1)
Sequence of USP54 (Q70EL1 whole entry): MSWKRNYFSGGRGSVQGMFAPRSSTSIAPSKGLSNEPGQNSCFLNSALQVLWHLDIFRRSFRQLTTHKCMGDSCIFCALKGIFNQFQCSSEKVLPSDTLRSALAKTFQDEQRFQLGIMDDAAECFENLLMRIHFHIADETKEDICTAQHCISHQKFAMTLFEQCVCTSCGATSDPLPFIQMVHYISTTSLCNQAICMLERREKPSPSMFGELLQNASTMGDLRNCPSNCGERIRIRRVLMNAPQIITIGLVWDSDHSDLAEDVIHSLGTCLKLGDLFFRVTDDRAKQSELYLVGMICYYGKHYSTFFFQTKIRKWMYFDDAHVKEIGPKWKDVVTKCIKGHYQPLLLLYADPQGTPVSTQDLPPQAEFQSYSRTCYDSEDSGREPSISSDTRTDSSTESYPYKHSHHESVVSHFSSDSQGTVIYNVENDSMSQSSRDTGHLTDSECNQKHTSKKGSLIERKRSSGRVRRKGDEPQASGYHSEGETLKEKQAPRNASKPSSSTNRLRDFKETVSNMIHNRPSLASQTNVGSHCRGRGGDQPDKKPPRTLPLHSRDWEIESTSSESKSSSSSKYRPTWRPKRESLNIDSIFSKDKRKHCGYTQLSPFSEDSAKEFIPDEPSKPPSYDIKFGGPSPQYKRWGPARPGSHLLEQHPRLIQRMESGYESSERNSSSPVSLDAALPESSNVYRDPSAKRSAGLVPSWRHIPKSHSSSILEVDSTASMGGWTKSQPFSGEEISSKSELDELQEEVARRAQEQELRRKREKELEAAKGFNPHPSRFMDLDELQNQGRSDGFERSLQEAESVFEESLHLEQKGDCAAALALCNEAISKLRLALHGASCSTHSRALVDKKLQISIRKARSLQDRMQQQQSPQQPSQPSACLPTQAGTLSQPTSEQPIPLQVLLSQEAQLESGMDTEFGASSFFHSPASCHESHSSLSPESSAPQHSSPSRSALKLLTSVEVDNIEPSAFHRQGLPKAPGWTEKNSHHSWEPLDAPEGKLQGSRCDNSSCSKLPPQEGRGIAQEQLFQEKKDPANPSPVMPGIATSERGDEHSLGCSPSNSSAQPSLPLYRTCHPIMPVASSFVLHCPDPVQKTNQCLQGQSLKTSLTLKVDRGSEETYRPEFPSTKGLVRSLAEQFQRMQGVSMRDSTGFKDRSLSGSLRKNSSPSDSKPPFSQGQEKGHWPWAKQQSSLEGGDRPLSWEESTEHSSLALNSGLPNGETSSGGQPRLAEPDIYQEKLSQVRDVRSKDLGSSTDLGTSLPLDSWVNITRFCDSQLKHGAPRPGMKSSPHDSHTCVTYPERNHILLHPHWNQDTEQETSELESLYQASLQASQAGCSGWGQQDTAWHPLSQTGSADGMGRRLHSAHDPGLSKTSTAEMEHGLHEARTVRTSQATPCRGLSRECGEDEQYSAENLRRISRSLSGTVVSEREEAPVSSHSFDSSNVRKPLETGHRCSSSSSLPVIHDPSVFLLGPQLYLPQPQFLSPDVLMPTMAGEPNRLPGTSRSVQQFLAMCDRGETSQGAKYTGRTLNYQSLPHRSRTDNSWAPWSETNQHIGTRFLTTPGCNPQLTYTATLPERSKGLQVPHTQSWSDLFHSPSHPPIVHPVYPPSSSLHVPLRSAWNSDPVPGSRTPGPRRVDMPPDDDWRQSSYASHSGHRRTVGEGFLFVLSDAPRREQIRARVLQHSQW
Procedure, shortened: as §1

USP7 = USP7 (UniProt Q93009)
Sequence of USP7 (Q93009 whole entry, looked up): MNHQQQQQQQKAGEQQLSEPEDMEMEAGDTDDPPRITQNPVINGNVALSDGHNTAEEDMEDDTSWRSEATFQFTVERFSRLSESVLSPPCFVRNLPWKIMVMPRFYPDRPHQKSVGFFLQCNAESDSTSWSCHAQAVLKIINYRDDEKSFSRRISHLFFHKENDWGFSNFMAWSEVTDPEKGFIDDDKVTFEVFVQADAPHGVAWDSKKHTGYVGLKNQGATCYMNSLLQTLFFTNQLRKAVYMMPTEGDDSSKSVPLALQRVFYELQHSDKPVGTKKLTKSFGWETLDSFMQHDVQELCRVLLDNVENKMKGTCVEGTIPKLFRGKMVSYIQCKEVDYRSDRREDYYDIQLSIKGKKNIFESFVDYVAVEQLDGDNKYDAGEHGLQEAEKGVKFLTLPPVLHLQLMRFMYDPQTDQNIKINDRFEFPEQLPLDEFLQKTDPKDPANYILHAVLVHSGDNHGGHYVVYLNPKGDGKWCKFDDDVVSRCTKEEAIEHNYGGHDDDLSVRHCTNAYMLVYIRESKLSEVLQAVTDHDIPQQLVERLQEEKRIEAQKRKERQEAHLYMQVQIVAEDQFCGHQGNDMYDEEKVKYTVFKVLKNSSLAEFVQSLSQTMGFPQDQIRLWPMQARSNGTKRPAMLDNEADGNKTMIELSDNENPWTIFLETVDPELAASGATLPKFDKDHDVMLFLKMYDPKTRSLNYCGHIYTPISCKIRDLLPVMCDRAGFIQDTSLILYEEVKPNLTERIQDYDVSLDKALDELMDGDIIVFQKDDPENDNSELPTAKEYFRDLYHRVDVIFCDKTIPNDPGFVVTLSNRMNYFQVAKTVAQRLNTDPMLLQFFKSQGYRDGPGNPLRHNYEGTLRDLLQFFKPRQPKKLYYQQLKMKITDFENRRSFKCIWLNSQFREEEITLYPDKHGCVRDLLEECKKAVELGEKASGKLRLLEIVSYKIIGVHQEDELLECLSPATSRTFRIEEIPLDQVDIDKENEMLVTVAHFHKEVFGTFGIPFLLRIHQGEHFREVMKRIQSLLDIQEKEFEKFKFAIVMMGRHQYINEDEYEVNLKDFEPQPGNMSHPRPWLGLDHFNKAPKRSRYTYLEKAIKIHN
Procedure, shortened: as §1

USP8 = molecular target: T5, USP8 (UniProt P40818)
T5 sequence (whole entry): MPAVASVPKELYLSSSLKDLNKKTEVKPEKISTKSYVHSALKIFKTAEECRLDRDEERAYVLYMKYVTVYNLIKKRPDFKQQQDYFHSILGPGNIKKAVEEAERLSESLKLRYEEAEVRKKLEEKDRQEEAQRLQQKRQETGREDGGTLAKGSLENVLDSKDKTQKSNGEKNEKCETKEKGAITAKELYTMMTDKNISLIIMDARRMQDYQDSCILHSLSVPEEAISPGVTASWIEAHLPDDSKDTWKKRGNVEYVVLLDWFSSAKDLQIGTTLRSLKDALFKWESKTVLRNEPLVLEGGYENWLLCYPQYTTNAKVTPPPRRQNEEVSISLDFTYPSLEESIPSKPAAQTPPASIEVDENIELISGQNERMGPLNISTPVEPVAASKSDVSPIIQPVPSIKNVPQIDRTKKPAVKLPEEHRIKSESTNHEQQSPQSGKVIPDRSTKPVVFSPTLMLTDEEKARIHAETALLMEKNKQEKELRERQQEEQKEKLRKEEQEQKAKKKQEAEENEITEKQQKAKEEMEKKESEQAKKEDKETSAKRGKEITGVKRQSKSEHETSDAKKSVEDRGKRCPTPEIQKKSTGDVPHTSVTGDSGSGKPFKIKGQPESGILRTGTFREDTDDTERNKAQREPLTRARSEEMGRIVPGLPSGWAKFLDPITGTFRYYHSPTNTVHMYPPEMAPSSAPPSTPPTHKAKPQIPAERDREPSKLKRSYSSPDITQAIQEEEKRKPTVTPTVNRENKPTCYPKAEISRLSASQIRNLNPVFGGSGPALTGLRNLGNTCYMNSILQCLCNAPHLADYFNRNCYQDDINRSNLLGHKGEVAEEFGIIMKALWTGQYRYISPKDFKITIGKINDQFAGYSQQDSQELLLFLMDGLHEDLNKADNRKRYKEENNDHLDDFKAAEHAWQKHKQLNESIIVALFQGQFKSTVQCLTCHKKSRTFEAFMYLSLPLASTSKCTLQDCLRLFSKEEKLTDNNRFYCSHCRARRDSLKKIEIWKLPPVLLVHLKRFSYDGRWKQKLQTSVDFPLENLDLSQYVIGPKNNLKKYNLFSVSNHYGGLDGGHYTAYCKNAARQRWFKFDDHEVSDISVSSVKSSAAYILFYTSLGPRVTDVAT
Procedure, shortened: as §1

Measured: log2 ratio of Biotin-Ahx-Ub-VS probe labelling

Cc1cc(C(=O)NC2CCN(C(=O)CCl)CC2)no1
inactive: USP42 -0.284 | USP46 -0.048 | USP47 -0.0545 | USP48 -0.0815 | USP5 0.0506 | USP54 -0.176 | USP7 -0.222 | USP8 -0.0431
